Records with an inconclusive call do not appear. Entries that show only a call come without a potency. A number with no mark means an inactive call. The source made the active and inactive calls. Calls follow the shape of the dose curve; as a rule, active = well fitted cell-killing curve with a large enough effect; inconclusive = small, poorly fitted or top-dose-only effect, or effect the other way; inactive = no such curve, though single readings can be large or run the other way.
Assays:
[1] = Quantitative High-Throughput drug screen in 47 multiple myeloma cell lines against the NCATS MIPE library collection: XG1_PLB cell viability assay (AID 1919866); also: nearly all actives have a fitted effect of over 35% in size
In short: (§1)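 MIPE 4.0 approved/investigational drugs; 500 cells/well; 48 h 37 °C humidified 5% CO2; CTG luminescence readout; DMSO = 100%, media = 0% viability.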

[2] = Quantitative High-Throughput drug screen in 47 multiple myeloma cell lines against the NCATS MIPE library collection: RPMI8226_ATCC cell viability assay (AID 1919871); also: nearly all actives have a fitted effect of over 30% in size
In short: as §1

[3] = Quantitative High-Throughput drug screen in 47 multiple myeloma cell lines against the NCATS MIPE library collection: KMS11_JCRBsus cell viability assay (AID 1919873); also: nearly all actives have a fitted effect of over 50% in size
In short: as §1

[4] = Quantitative High-Throughput drug screen in 47 multiple myeloma cell lines against the NCATS MIPE library collection: PE2_PLB cell viability assay (AID 1919869); also: nearly all actives have a fitted effect of over 35% in size
In short: as §1

[5] = Quantitative High-Throughput drug screen in 47 multiple myeloma cell lines against the NCATS MIPE library collection: OPM2_DSMZ cell viability assay (AID 1919872); also: nearly all actives have a fitted effect of over 30% in size
In short: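 Viability readout: CellTiter-Glo luminescence following 5 min room-temperature incubation with reagent. Prior exposure: 48 h, 37C, humidified 5% CO2, 500 cells per well.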

[6] = Quantitative High-Throughput drug screen in 47 multiple myeloma cell lines against the NCATS MIPE library collection: KMS28BM_JCRB cell viability assay (AID 1919874); also: nearly all actives have a fitted effect of over 35% in size
In short: as §1

[7] = Quantitative High-Throughput drug screen in 47 multiple myeloma cell lines against the NCATS MIPE library collection: PCM6_Riken cell viability assay (AID 1919870); also: nearly all actives have a fitted effect of over 30% in size
In short: as §1

[8] = Quantitative High-Throughput drug screen in 47 multiple myeloma cell lines against the NCATS MIPE library collection: VP6_DJ cell viability assay (AID 1919867); also: nearly all actives have a fitted effect of over 40% in size
In short: as §1

[9] = Quantitative High-Throughput drug screen in 47 multiple myeloma cell lines against the NCATS MIPE library collection: UTMC2_PLB cell viability assay (AID 1919868); details: CellTiter-Glo ATP luminescence, 48 h; viability (% of DMSO control): at 45.8 µM (top of the series); also: nearly all actives have a fitted effect of over 55% in size
In short: as §1
Potency is read from the fitted curve at half-maximal effect.

SMILES | Potency [1] | Potency [2] | Potency [3] | Potency [4] | Potency [5] | Potency [6] | Potency [7] | Potency [8] | Potency [9]
COc1cc2nccc(Oc3ccc(NC(=O)Nc4cc(C)on4)c(Cl)c3)c2cc1OC | 1.66 µM (active) | 23.5 µM (active) | 20.9 µM (active) |  |  |  |  |  | 
CC=C1C2C=C(C)CC1(N)c1ccc(=O)[nH]c1C2 (stereo not given) | inactive | inactive | inactive | inactive | inactive | inactive |  |  | 
Cc1cc2c(cc1C1(c3ccc(C(=O)O)cn3)CC1)C(C)(C)CCC2(C)C | inactive | 0.0118 µM (active) | inactive | 26.4 µM (active) |  |  |  |  | 
C[C@]12CCC3=C4CCC(=O)C=C4CC[C@@H]3[C@H]1CC[C@@]2(O)CC#N | inactive | inactive |  | inactive | inactive |  |  |  | 
CNC1[C@H](O)C(O[C@@H]2C(O)C(O[C@H]3O[C@H]([C@@H](C)NC)CC[C@H]3N)[C@@H](N)C[C@H]2N)OC[C@]1(C)O (stereo not given in full) | 18.7 µM (active) | inactive |  |  | inactive | inactive | inactive |  | 
COC(=O)N1CCN(Cc2cccc(NC(=O)Nc3ccc(C)nc3)c2F)CC1 | inactive | inactive |  |  | inactive |  |  |  | 
CCCCC[C@H](O)C=C[C@H]1[C@H](O)CC(=O)[C@H]1CCCCCCC(=O)O | inactive | 0.105 µM (active) | inactive |  | inactive | inactive | inactive |  | 
CCC=CC[C@H]1C(=O)CC[C@@H]1CC(=O)OC | inactive |  | inactive |  | inactive | inactive | inactive |  | 
c1ccc(CNc2nc(N3CCOc4ccccc43)nc3c2CCCC3)cc1 | inactive |  |  |  |  |  | inactive |  | 
COc1cc(F)c(C(C)C)cc1-c1ccc(C(F)(F)F)cc1CN1C(=O)O[C@H](c2cc(C(F)(F)F)cc(C(F)(F)F)c2)[C@@H]1C | 26.4 µM (active) | 1.66 µM (active) | inactive |  | inactive | inactive | 23.5 µM (active) |  | 
CC(C)N(CCCNC(=O)Nc1ccc(C(C)(C)C)cc1)C[C@H]1O[C@@H](n2cc(Br)c3c(N)ncnc32)[C@H](O)[C@H]1O | 23.5 µM (active) |  | 18.7 µM (active) |  | 23.5 µM (active) |  | 23.5 µM (active) |  | 
O=C(NCCCCN1CCOCC1)c1cc2ccccc2o1 | inactive | inactive | inactive |  | inactive | inactive | inactive |  | 
O=C(O)C1=CC(O)C(O)[C@H](O)C1 (stereo not given in full) | inactive |  | inactive | inactive | inactive | inactive |  |  | 
O=C(Nc1ncc(SCCN2CCCC2)s1)[C@]1(c2ccc(S(=O)(=O)C3CC3)cc2)C[C@@H]1C1CCCCC1 | 8.33 µM (active) | 23.5 µM (active) | 7.43 µM (active) |  |  | 8.33 µM (active) | 8.33 µM (active) |  | 
CO[C@H]1/C=C\O[C@@]2(C)Oc3c(C)c(O)c4c(O)c(c5c(nc6cc(C)ccn65)c4c3C2=O)NC(=O)C(C)=CC=C[C@H](C)[C@H](O)[C@@H](C)[C@@H](O)[C@@H](C)[C@H](OC(C)=O)[C@H]1C | inactive |  | inactive |  | inactive | inactive |  |  | 
CNc1nc(Nc2ccc(C(=O)N3CCOCC3)cc2OC)ncc1Cl | 16.6 µM (active) |  | inactive |  | inactive | inactive | 16.6 µM (active) |  | 
CC(=O)O[C@]1(C(C)=O)CC[C@H]2[C@@H]3C=C(Cl)C4=CC(=O)[C@@H]5C[C@H]5[C@]4(C)[C@@H]3CC[C@@]21C | 7.43 µM (active) | 20.9 µM (active) | inactive | 11.8 µM (active) | inactive | inactive |  |  | 
O=C1NC(=O)C(c2cnc3ccccn23)=C1c1cn2c3c(cccc13)CN(C(=O)N1CCOCC1)CC2 |  | 18.7 µM (active) | 0.0935 µM (active) |  | 0.0047 µM (active) | inactive | 7.43 µM (active) | 5.26 µM (active) | 0.001 µM (active)
COc1ccc(-c2cc(=O)c3c(O)cc(O[C@@H]4O[C@H](CO[C@@H]5O[C@@H](C)[C@H](O)[C@@H](O)[C@@H]5O)[C@@H](O)[C@H](O)[C@@H]4O)cc3o2)cc1O |  | inactive | inactive | 23.5 µM (active) | inactive |  | 11.8 µM (active) | 14.8 µM (active) | 
CCC(=O)NCC[C@@H]1CCc2ccc3c(c21)CCO3 |  | inactive | inactive | inactive |  | inactive |  | inactive | inactive
Nc1nc(Cl)nc2c1ncn2[C@@H]1O[C@H](CO)[C@@H](O)[C@H]1F |  | 2.35 µM (active) |  | 0.418 µM (active) |  | 0.0235 µM (active) |  | 0.187 µM (active) | 0.332 µM (active)
C=C1[C@H](n2cnc3c(=O)[nH]c(N)nc32)C[C@H](O)[C@H]1CO |  | inactive |  | inactive | inactive |  |  | 4.69 µM (active) | 
NC(N)=Nc1nc(CSCCC(N)=NS(N)(=O)=O)cs1 |  | inactive | inactive | 20.9 µM (active) |  |  | 14.8 µM (active) | 5.26 µM (active) | 9.35 µM (active)
COc1ccc(-c2oc3c(CC=C(C)C)c(O)cc(O)c3c(=O)c2O)cc1 |  | 20.9 µM (active) | inactive | inactive | inactive | 3.72 µM (active) | 7.43 µM (active) | 5.26 µM (active) | 

— PubChem BioAssay (NCATS)
